Data as given in PubChem BioAssay (Tox21).
Several values for one entry are separate records, joined by “and”; a condition that tells them apart may be missing. Equal values may be shown once. Results filed as inconclusive are left out. Entries that show only a call come without a potency. The source holds several records for some structures; these can differ, active in one and inactive in another. Activity calls are given as the source filed them. Unless noted, calls follow the shape of the dose curve; as a rule, active = well fitted curve in the direction sought with a large enough effect in the repeat runs; inconclusive = weak or mixed curves; inactive = no such curve, though single readings can be large; an effect the other way counts as inactive or inconclusive.

What was measured:
[1] = qHTS assay to identify small molecule agonists of the vitamin D receptor (VDR) signaling pathway - cell viability counter screen (AID 743224); also: series mostly up to about 63 µM; nearly all actives have a fitted effect of over 50% in size
Outline: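 VDR-bla cells were preincubated 4 h at 37C/5% CO2, then exposed to compounds for 16 h. After the 2 h room-temperature bla FRET read, CellTiter-Glo was added to the same wells and luminescence read after 30 min.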

[2] = qHTS assay to identify small molecule antagonists of the vitamin D receptor (VDR) signaling pathway - cell viability counter screen (AID 743225); also: nearly all actives have a fitted effect of over 50% in size
Outline: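 Cytotoxicity toward the VDR-bla HEK 293T line was scored by ATP-based CellTiter-Glo luminescence, read in the wells already used for the beta-lactamase readout after 16 h compound treatment under 3 nM 1-alpha,25-dihydroxyvitamin D3 stimulation.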

[3] = qHTS assay to identify small molecule agonists of the NFkB signaling pathway (AID 1159509; active = well fitted curve in the direction sought with a large enough effect in the signal ratio in the repeat runs, not every such curve was filed as active; the % refers to the signal ratio; also: series mostly up to about 61 µM)
Outline: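 NFkB-bla ME-180 cells with a beta-lactamase reporter under an NF-kB response element were plated overnight, treated with compounds in DMSO for 5 hr at 37 C, then loaded with FRET substrate for 1.5 hr at room temperature.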

[4] = qHTS assay to identify small molecule agonists of the NFkB signaling pathway - cell viability counter screen (AID 1159515; calls by dose curve; also: series mostly up to about 61 µM; nearly all actives have a fitted effect of over 55% in size)
Outline: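 NFkB-bla ME-180 cells, 2,000/well, were plated overnight at 37 C, 5% CO2, then exposed to compounds in DMSO for 5 hr. After the bla FRET read, CellTiter-Glo was added to the same wells; luminescence was read after 30 min at room temperature.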

[5] = qHTS assay to identify small molecule agonists of the endoplasmic reticulum stress response signaling pathway (AID 1159516; active = well fitted activation curve with a large enough effect in the signal ratio in the repeat runs, not every such curve was filed as active; the % refers to the signal ratio)
Outline: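 CellSensor ESRE-bla HeLa cells, carrying a beta-lactamase reporter driven by the ER stress response element, were plated overnight and exposed to compounds for 5 hr at 37 C. Reporter activity was read as FRET substrate fluorescence after 2 hr at room temperature.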

[6] = qHTS assay to identify small molecule agonists of the endoplasmic reticulum stress response signaling pathway - cell viability counter screen (AID 1159517; calls by dose curve; also: series mostly up to about 61 µM; nearly all actives have a fitted effect of over 50% in size)
Outline: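 Luminescence readout: CellTiter-Glo, 30 min RT, same wells as the ESRE-bla reporter read. HeLa ESRE-bla, 1,500 cells/well, o/n 37 C; cpd 5 hr 37 C/5% CO2.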

[7] = qHTS assay to identify small molecule antagonists of the retinoid-related orphan receptor gamma (ROR-gamma) signaling pathway - cell viability counter screen (AID 1159520); also: nearly all actives have a fitted effect of over 50% in size; also: potency is read from the fitted curve at half-maximal effect
Outline: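 Tet-on ROR gamma CHO cells (1,000/well) were plated 4 hr, given compounds in DMSO for 2 hr at 37 C, then induced with 1 uM final doxycycline for 16 hr. Viability was read as ATP by CellTiter-Glo luminescence after 30 min.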

[8] = biological target: Nuclear receptor ROR-gamma (Homo sapiens) (UniProt P51449); experiment: qHTS assay to identify small molecule antagonists of the retinoid-related orphan receptor gamma (ROR-gamma) signaling pathway (AID 1159521; also: nearly all actives have a fitted effect of over 50% in size; also: potency is read from the fitted curve at half-maximal effect)
Outline: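 Readout: ONE-Glo luciferase luminescence, 30 min at room temperature. System: Tet-on RORγ CHO, RORE-LUC. Sequence: compound 2 h, doxycycline 1 uM final, 16 h at 37 C.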

[9] = qHTS assay to identify small molecule agonists of the AP-1 signaling pathway - cell viability counter screen (AID 1159525; calls by dose curve; also: nearly all actives have a fitted effect of over 55% in size; also: potency is read from the fitted curve at half-maximal effect)
Outline: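 ME-180 AP-1-bla, 2500 cells/well, Opti-MEM + 0.5% dialyzed FBS; overnight 37 °C; cpd 15-pt titration, 5 h 37 °C; CellTiter-Glo 30 min RT; luminescence read; normalised to TOAB and DMSO controls.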

[10] = qHTS assay to identify small molecule agonists of the AP-1 signaling pathway (AID 1159526; calls by dose curve)
[11] = qHTS assay to identify small molecule agonists of the RXR signaling pathway - cell viability counter screen (AID 1159529); also: nearly all actives have a fitted effect of over 50% in size; also: potency is read from the fitted curve at half-maximal effect
Outline: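 Tox21 10K compounds were tested for cytotoxicity against GeneBLAzer RXR-alpha HEK 293T cells grown in 2% charcoal-stripped FBS. Exposure lasted 16 hr at 37 C, 5% CO2; viability read by CellTiter-Glo luminescence.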

[12] = qHTS assay to identify small molecule antagonists of the retinoid acid receptor (RAR) signaling pathway - cell viability counter screen (AID 1159551); also: nearly all actives have a fitted effect of over 35% in size
Outline: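 C3RL4 cells were seeded overnight at 37 C, then treated with compounds plus 1 uM (final) retinol for 6 h at 37 C. Viability was read as ATP by CellTiter-Glo luminescence after 30 min at room temperature.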

[13] = qHTS assay to identify small molecule antagonists of the estrogen related receptor (ERR) signaling pathway from Tox21 library - cell viability counter screen (AID 1224834); also: nearly all actives have a fitted effect of over 30% in size; also: potency is read from the fitted curve at half-maximal effect
Outline: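 ERR reporter cells were plated 6 h before compound addition, then exposed to test compounds in DMSO for 17.5 h at 37 C. Viability was read as CellTiter-Fluor fluorescence after a 30-minute incubation at 37 C.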

[14] = biological target: Luciferin 4-monooxygenase (Photinus pyralis) (UniProt P08659); experiment: qHTS assay to identify small molecule inhibitors of firefly luciferase (AID 1224835); also: nearly all actives have a fitted effect of over 25% in size; also: potency is read from the fitted curve at half-maximal effect
Chain of Luciferin 4-monooxygenase (Photinus pyralis) (P08659 whole entry, looked up): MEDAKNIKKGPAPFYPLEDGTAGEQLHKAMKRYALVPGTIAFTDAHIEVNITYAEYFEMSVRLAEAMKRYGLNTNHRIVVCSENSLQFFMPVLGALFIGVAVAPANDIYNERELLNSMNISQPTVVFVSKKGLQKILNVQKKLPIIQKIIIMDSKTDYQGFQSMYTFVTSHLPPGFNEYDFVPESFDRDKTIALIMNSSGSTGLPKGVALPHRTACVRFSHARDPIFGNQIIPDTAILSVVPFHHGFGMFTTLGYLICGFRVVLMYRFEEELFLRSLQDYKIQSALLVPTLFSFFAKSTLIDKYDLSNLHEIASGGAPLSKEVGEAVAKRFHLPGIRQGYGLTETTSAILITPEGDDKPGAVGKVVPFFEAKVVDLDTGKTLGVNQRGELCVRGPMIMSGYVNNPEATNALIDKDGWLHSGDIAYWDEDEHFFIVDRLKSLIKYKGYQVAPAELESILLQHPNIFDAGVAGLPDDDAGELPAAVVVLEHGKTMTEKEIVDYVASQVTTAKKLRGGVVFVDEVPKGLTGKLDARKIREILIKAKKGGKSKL
Outline: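 Quantitative HTS format; KM concentrations of both substrates. Purified P. pyralis FLuc activity quantified from luminescence images.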

[15] = qHTS assay to identify small molecule agonists of the constitutive androstane receptor (CAR) signaling pathway - cell viability counter screen (AID 1224836); also: series mostly up to about 92 µM; nearly all actives have a fitted effect of over 45% in size
Outline: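 Fluorescence from CellTiter-Fluor indicates live cells after 23 h exposure. The human hepatoma line expresses hCAR and a CYP2B6-2.2kb reporter. Incubation medium contains 0.75 uM PK11195 (final).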

[16] = qHTS assay to identify small molecule antagonists of the constitutive androstane receptor (CAR) signaling pathway - cell viability counter screen (AID 1224837); also: series mostly up to about 92 µM; nearly all actives have a fitted effect of over 45% in size
Outline: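 HepG2 cells stably expressing hCAR and a CYP2B6-2.2kb reporter were plated and pre-incubated 4 hr at 37 C/5% CO2, then given compounds at 15 concentrations plus 50 nM CITCO (final). After 23 hr, viability was read by CellTiter-Fluor fluorescence.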

[17] = qHTS assay to identify small molecule antagonists of the retinoic acid receptor (RAR) signaling pathway (AID 1159552; also: nearly all actives have a fitted effect of over 50% in size)
Outline: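 Overnight-plated C3RL4 reporter cells get compound, then retinol to 1 uM final; plates sit 6 hr at 37 C, 5% CO2. A luciferase reagent is added and light output recorded after 30 min at room temperature.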

[18] = qHTS assay to identify small molecule agonists of the retinoic acid receptor (RAR) signaling pathway (AID 1159553)
Outline: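 C3RL4 cells carrying a RARE luciferase reporter were plated overnight at 37 C, then exposed to compounds in DMSO for 6 hr at 37 C and 5% CO2. Luminescence was read 30 min after luciferase reagent addition at room temperature.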

[19] = qHTS assay to identify small molecule antagonists of the estrogen related receptor (ERR) signaling pathway - cell viability counter screen (AID 1224818);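 also: series mostly up to about 46 µM; viability measured after 17.5 h of compound exposure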
Outline: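 ERR reporter cells plated 6 h at 37 C/5% CO2, then compounds in DMSO pin-transferred and incubated 17.5 h at 37 C. Viability read as CellTiter-Fluor fluorescence after 30 min at 37 C.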

[20] = biological target: Retinoic acid receptor RXR-alpha (Homo sapiens) (UniProt P19793); experiment: qHTS assay to identify small molecule agonists of the RXR signaling pathway (AID 1159527; calls by dose curve; also: nearly all actives have a fitted effect of over 35% in size)
Chain of Retinoic acid receptor RXR-alpha (Homo sapiens) (P19793 whole entry, looked up): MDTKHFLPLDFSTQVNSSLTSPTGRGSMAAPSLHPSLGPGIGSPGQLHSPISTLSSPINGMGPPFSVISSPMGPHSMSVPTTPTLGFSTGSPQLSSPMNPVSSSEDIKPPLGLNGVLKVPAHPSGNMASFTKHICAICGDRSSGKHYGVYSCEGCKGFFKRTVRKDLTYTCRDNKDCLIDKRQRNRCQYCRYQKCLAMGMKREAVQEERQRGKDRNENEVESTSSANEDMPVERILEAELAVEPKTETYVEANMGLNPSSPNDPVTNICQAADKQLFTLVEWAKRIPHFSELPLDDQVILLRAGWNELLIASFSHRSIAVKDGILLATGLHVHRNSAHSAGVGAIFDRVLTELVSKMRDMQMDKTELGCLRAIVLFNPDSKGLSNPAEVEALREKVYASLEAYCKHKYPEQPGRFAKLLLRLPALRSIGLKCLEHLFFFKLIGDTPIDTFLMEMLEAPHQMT
Outline: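 Reporter activation is measured as beta-lactamase activity via FRET substrate cleavage (emission 460/530 nm) in HEK 293T cells expressing an RXR-alpha-driven bla construct, following 16 hr compound exposure at 37 C.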

Compound | Potency [1] | outcome [2] | outcome [3] | outcome [4] | outcome [5] | outcome [6] | Potency [7] | Potency [8] | Potency [9] | outcome [10] | Potency [11] | outcome [12] | Potency [13] | Potency [14] | Potency [15] | Potency [16] | Potency [17] | Potency [18] | outcome [19] | Potency [20]
CC[C@H](C)C(=O)O[C@H]1C[C@@H](C)C=C2C=C[C@H](C)[C@H](CC[C@@H]3C[C@@H](O)CC(=O)O3)[C@H]21 | inactive | inactive | inactive | inactive | inactive | inactive | 27.7 µM (active) | 982 nM (active) and 1.21 µM (active) | 55.7 µM (active) and inactive | inactive | 8.83 µM (active) | inactive | 69.6 µM (active) and inactive | inactive | inactive | inactive | – | – | – | –
COc1ccc(Cl)cc1C(=O)NCCc1ccc(S(=O)(=O)NC(=O)NC2CCCCC2)cc1 | inactive | inactive | inactive | inactive | inactive | inactive | inactive | inactive | inactive | inactive | inactive | inactive | inactive | – | inactive | inactive | inactive | inactive | inactive | –
c1ccc2c(c1)ccc1ccccc12 | inactive | inactive | inactive | inactive | inactive | inactive | inactive | inactive | – | inactive | inactive | inactive | inactive | 34.6 µM (active) and 56.4 µM (active) | inactive | inactive | inactive | inactive | – | inactive
O=[N+]([O-])c1ccc(/C=C/c2ccc([N+](=O)[O-])cc2S(=O)(=O)O)c(S(=O)(=O)O)c1 | inactive | inactive | inactive | inactive | inactive | inactive | inactive | inactive | inactive | inactive | inactive | inactive | inactive | inactive | – | inactive | – | – | – | –
O=C(O)c1ccc(C(=O)O)cc1 | inactive | inactive | inactive | inactive | inactive | inactive | inactive | inactive | inactive | inactive | inactive | inactive | inactive | inactive | – | inactive | – | – | – | inactive
O=C(O)c1cc(C(=O)O)cc(S(=O)(=O)O)c1 | inactive | inactive | inactive | inactive | inactive | inactive | inactive | inactive | inactive | inactive | inactive | inactive | inactive | inactive | inactive | inactive | inactive | inactive | – | –
C[C@H]1C[C@H]2[C@@H]3CCC4=CC(=O)C=C[C@]4(C)[C@@]3(F)[C@@H](O)C[C@]2(C)[C@@]1(O)C(=O)CO | – | – | inactive | inactive | inactive | inactive | inactive | inactive | inactive | inactive | inactive | inactive | inactive | – | inactive | inactive | – | – | – | –
OC[C@H]1O[C@@](CO)(O[C@H]2O[C@H](CO)[C@@H](O)[C@H](O)[C@H]2O)[C@@H](O)[C@@H]1O | inactive | inactive | inactive | inactive | inactive | inactive | inactive | inactive | – | inactive | inactive | inactive | inactive | inactive | – | inactive | inactive | inactive | – | inactive
